According to the supplement of paper PMC5940239:

These compounds were tested on Madurella mycetomatis MM55 (assay: percent growth relative to solvent control; higher = less inhibition, active = 20 or less). Details: 100 µM; 7 days.

SMILES | percent growth
CNC(=O)C1Cc2c([nH]c3cc(Cl)ccc23)C2(CCN(CCc3ccccc3)CC2)N1 (stereo not drawn) | 70% (inactive)
Nc1ncc(Br)cc1-c1nc2cc(Cl)cnc2[nH]1 | 105% (inactive)
O=S(=O)(c1ccc(Cl)cc1)N1CCN(C(=S)NCc2ccco2)CC1 | 151% (inactive)
COC(=O)Nc1nc2cc(C(=O)c3ccccc3)ccc2[nH]1 | 111% (inactive)
Cc1cc(Nc2ccc(C(F)(F)F)cc2)n2ccnc2n1 | 77.4% (inactive)
CC(C(=O)N1CCCC1)N1CCN(S(=O)(=O)c2ccc(C(C)(C)C)cc2)CC1 (stereo not drawn) | 89.9% (inactive)
OCCc1ccc(Nc2nccc(-c3nnc4ccccn34)n2)cc1 | 88.7% (inactive)
N#Cc1ccc(-c2cnc(N)c(-c3ccc(C(N)=O)cc3)n2)cc1 | 64.5% (inactive)
CCCNC(=O)N1CCC2(CC1)CC(=O)c1cc(C)ccc1O2 | 102% (inactive)
CC1(COc2ccc(N3CCC(Oc4ccc(OC(F)(F)F)cc4)CC3)cc2)Cn2cc([N+](=O)[O-])nc2O1 (stereo not drawn) | 111% (inactive)
CC(C)(C)OC(=O)N1CCC(Cn2nc(-c3cnc4ccccc4c3)c3c(N)ncnc32)CC1 | 99.2% (inactive)
Cc1ccc2[nH]c3c(NCCN(C)C)ncnc3c2c1 | 94.1% (inactive)
COc1ccc(Nc2ccccc2NC(=O)c2ccc(O)nc2)cc1 | 85.8% (inactive)
O=C(C1CCCCC1)N1CC(=O)N2CCc3ccccc3C2C1 (stereo not drawn) | 92.7% (inactive)
CS(=O)(=O)N1CCC(Cn2nc(Cc3cccc4ccccc34)c3c(N)ncnc32)CC1 | 92.8% (inactive)
Nc1ncnc2[nH]nc(Cc3cccc4ccccc34)c12 | 118% (inactive)
Cc1ccc(C(=O)Nc2ccc(S(=O)(=O)O)c3cc(S(=O)(=O)O)cc(S(=O)(=O)O)c23)cc1NC(=O)c1cccc(NC(=O)Nc2cccc(C(=O)Nc3cc(C(=O)Nc4ccc(S(=O)(=O)O)c5cc(S(=O)(=O)O)cc(S(=O)(=O)O)c45)ccc3C)c2)c1 | 141% (inactive)
CCn1ncc2c(NC3CCOCC3)c(CNC(=O)c3ccnn3C)c(C)nc21 | 142% (inactive)
COc1ccc(Cl)cc1NC(=O)CN(C)C(=O)c1cnn(-c2ccccc2)n1 | 30.8% (inactive)

SMILES | percent growth
CCN(CC)S(=O)(=O)c1ccc(Cl)c(C(=O)Nc2ccc3nc(C)sc3c2)c1 | 119% (inactive)
CO[C@H]1/C=C/O[C@@]2(C)Oc3c(C)c(O)c4c(O)c(/c(=C/NN5CCN(C)CC5)c(O)c4c3C2=O)=N\C(=O)/C(C)=C\C=C/[C@H](C)[C@H](O)[C@@H](C)[C@@H](O)[C@@H](C)[C@H](OC(C)=O)[C@@H]1C | 92.6% (inactive)
O=C(NC1CC1)c1ccc(N2CCC(Cc3ccccc3)CC2)nc1 | 104% (inactive)
COc1ccc2nccc(NC(=O)C3CCN(CCc4ccc(Cl)cc4)CC3)c2n1 | 48.8% (inactive)
CC(C)(C)CN1C(=O)C(c2ccccc2)(c2ccccc2)N=C1N | 66.1% (inactive)
CNC1C(OC2C(OC3C(O)C(O)C(NC(=N)N)C(O)C3NC(=N)N)OC(C)C2(O)C=O)OC(CO)C(O)C1O (stereo not drawn) | 119% (inactive)
CN1CCN(c2nccc3nc(-c4ccc(F)c(F)c4)[nH]c23)CC1 | 52.1% (inactive)
COc1ccc(N(CCc2cccc(C)n2)C(=O)C2CCCCC2)cc1 | 28% (inactive)
Cc1cc(C)n2nc(C(=O)Nc3cc(C(F)(F)F)ccc3N3CCOCC3)nc2n1 | 162% (inactive)
CC(=O)N1CCN(c2ccc(Oc3ccc(Cl)cc3O)cc2)CC1 | 102% (inactive)
O=C1Nc2ccc(Br)cc2C12NCCc1c2[nH]c2ccccc12 (stereo not drawn) | 63.6% (inactive)
CCC(=O)Nc1ccccc1C(=O)Nc1ccccn1 | 62.5% (inactive)
CC(C)(C)c1cnc(NC(=O)c2ccccc2O)s1 | 99.3% (inactive)
O=C(Nc1ccc(F)c(-c2nc3cc(-c4ccccc4)cnc3[nH]2)c1)N1CCCC1 | 95.8% (inactive)
N=C(N)c1ccc(OCCCCCOc2ccc(C(=N)N)cc2)cc1 | 48.7% (inactive)
O=C(C1CCN(c2nnnn2-c2ccccc2)CC1)N1CCc2ccccc2C1 | 56.4% (inactive)
Brc1c(-c2ccc3c(c2)OCO3)nc2ncccn12 | 85.6% (inactive)
CC[C@H](CO)NCCN[C@H](CC)CO | 139% (inactive)
CC1CS(=O)(=O)CCN1/N=C/c1ccc([N+](=O)[O-])o1 (stereo not drawn) | 96.8% (inactive)
